Among all 300,000 compounds or so, about 2,500 (0.83%) were called active.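 The calls were made as follows: active = inhibition above the mean of all tested compounds plus 3 SD, set per screening campaign (cut at about 24% in these data); inactive = the rest.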 The sample as a whole holds a higher share of actives than the screen did.
system: tRNA 2'-phosphotransferase TPT1 (Candida albicans SC5314); test: tRNA 2'-phosphotransferase blockers, C. albicans – biochemical, fluorescence polarization, primary screen (AID 1962); conditions: recombinant caTPT1, FP RNA substrate dephosphorylation; at 5 µM; hits give high values;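 also: plate controls were DMSO alone for no effect and ferristatin control at 100 nM for full effect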

Row | SMILES | inhibition
1 | O=C(O)COc1ccccc1/C=C1\C(=O)NC(=O)N(CCC2=CCCCC2)C1=O | 7.72% (inactive)
2 | COC(=O)COc1cc(C)cc2oc(=O)c3c(c12)CCCC3 | -2.95% (inactive)
3 | O=C(CN1CCCC1=O)NCCc1ccccc1 | -1.43% (inactive)
4 | COc1ccccc1N=Nc1c(O)[nH]c(=S)[nH]c1=O | 49.2% (active)
5 | CCN1C(=O)C(=Cc2c(C)n(CC(=O)NCC3CCCO3)c3ccccc23)C(=O)N(CC)C1=S (centres undefined) | 24.2% (active)
6 | CCOCCc1c(O)[nH]c(=S)[nH]c1=O | -3.07% (inactive)
7 | O=C1NC(=O)N(CCc2ccc(F)cc2)C(=O)/C1=C/C=C/c1ccccc1 | 13.3% (inactive)
8 | COc1ccc2c(c1)[C@]13CCCCC1C(C2)N(C)CC3 (some centres undefined) | -1.13% (inactive)
9 | COc1cccc(C(=O)N2C[C@H]3C[C@@H](C2)c2cccc(=O)n2C3)c1 | -1.64% (inactive)
10 | COc1cc2nc(N3CCN(C(=O)[C@@H]4CCCO4)CC3)nc(N)c2cc1OC | -1.38% (inactive)
11 | O=C(CCCn1c(=O)[nH]c2cc(Cl)ccc2c1=O)N1CCC2(CC1)OCCO2 | 5.94% (inactive)
12 | O=C1NC(=O)N(Cc2ccco2)C(=O)/C1=C\c1cccn1CCOc1ccccc1 | 37.9% (active)
13 | Cc1ccc(N2C(=O)NC(=O)C(CCc3ccncc3)(Cc3cccc(Cl)c3Cl)C2=O)cc1 (centres undefined) | 3.87% (inactive)
14 | CCC(=NCc1ccco1)c1c(O)n(Cc2ccccc2)c(=O)[nH]c1=O | 3.72% (inactive)
15 | Fc1ccc(C2N3CCCN23)cc1 (centres undefined) | -5.01% (inactive)
16 | O=c1[nH]c(=O)n(-c2ccccc2)c(O)c1C=NC12CN3CN(CN(C3)C1)C2 | -4.46% (inactive)
17 | O=C(C1CC(=O)N(C2CCCC2)C1)N1CCC2(CC1)OCCO2 (centres undefined) | -0.68% (inactive)
18 | CCOC(=O)C(O)(c1ccc(N=Cc2ccccc2O)c(C)c1)C(F)(F)F (centres undefined) | 9.39% (inactive)
19 | Cc1ccc(-n2c(-c3ccc([N+](=O)[O-])cc3)nc3ccccc3c2=O)cc1 | -3% (inactive)
20 | O=C1CC(=O)N(Cc2ccccc2)C(=O)N1CCCCCCN1C(=O)CC(=O)N(Cc2ccccc2)C1=O | 71.4% (active)
21 | CC(C)Nc1nc(Cl)nc(NC(C)C)n1 | -2.15% (inactive)
22 | CCCCC(=O)N/N=C/c1c(O)n(CCC2=CCCCC2)c(=O)[nH]c1=O | 0.99% (inactive)
23 | CC/C(=N\NC(=O)c1ccccc1O)c1c(O)n(Cc2ccccc2)c(=O)[nH]c1=O | 46.6% (active)
24 | O=C1NC(=O)N(Cc2ccco2)C(=O)/C1=C\c1ccc(-c2ccc(F)cc2)o1 | 27.9% (active)
